Screens: PubChem BioAssay, National Center for Advancing Translational Sciences (NCATS)
12-LOX inh – ALOX12 (human) lipoxygenase inhibition; P18054; purified 12hLO, xylenol orange hydroperoxide absorbance; Potency, µM (series often up to 108 µM), for inactives: top-dose activity change, negative = inhibition, actives largely listed as inhibitors; actives 1.1% (n = 580,000); note: potency is the fitted concentration of half-maximal effect; % is set by controls: 0 for no effect and ±100 for the full control effect
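Purified human 12hLO (150 nM final) in 25 mM Hepes, 0.01% Triton X-100, pH 7.0 was preincubated 15 min at room temperature with compound. Then 40 uM arachidonic acid was added, 30 min. Hydroperoxide was read by Fe-XO absorbance ratio 573/405 nm.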
GCN5L2 inh-1 – inhibitors of human GCN5L2 histone acetyltransferase | Q92830 | GCN5L2 HAT assay, ThioGlo1 CoA-SH fluorescence | Potency, µM (doses to about 58.9 µM), for inactives: top-dose activity change, negative = inhibition, hits mostly inhibitors | actives 0.21% (n = 390,000) | AID 504327; note: potency is the fitted concentration of half-maximal effect; % is set by controls: 0 for no effect and ±100 for the full control effect
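Preincubate 20nM GCN5L2 with compound 15 min, RT → add 50uM ThioGlo1 + 75uM H3(1-25) + 70uM acetyl-CoA → read fluorescence 0 and 20 min. Primary qHTS; fluorescent artifacts likely.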
VDR inhibitor – vitamin D3 receptor (human) inhibition. P11473. VDR-SRC2-3 peptide fluorescence polarization, 2 h. Potency, µM, for the others: max response, negative = inhibition, most hits filed as inhibitors. actives 0.93% (n = 400,000). AID 504847; note: potency is the fitted concentration of half-maximal effect; % is set by controls: 0 for no effect and ±100 for the full control effect
Target sequence (P11473 whole entry, looked up): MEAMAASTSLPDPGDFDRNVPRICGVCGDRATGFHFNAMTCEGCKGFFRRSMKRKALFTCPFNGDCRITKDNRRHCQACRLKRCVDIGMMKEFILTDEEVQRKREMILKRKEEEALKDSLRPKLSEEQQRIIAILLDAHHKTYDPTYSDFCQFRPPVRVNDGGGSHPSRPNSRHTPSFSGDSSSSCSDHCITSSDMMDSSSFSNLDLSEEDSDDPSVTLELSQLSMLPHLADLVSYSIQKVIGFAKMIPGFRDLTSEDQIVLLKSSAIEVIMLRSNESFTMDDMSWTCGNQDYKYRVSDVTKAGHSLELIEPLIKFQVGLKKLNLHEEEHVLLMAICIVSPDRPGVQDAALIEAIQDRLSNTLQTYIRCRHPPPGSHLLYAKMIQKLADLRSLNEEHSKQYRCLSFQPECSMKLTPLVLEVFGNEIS
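FP read-out; VDR + SRC2-3 coactivator peptide; 23 nl compound by pintool; 2 h RT incubation; reagents held at 4 deg C, protected from light.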
PLK1 PBD inh – PLK1 (human) polo-box domain binding inhibition; Plk1 PBD binding of FITC phosphopeptide, fluorescence polarization; AID 720504; Potency, µM, for inactives: max response, negative = inhibition, actives largely listed as inhibitors; actives 2.8% (n = 360,000); P53350; note: potency is the fitted concentration of half-maximal effect; series mostly up to about 57 µM; % is set by controls: 0 for no effect and ±100 for the full control effect; nearly all actives have a fitted effect of over 65% in size
GCN5L2 inh-2 – confirmation of human GCN5L2 histone acetyltransferase inhibitors; shares compounds with GCN5L2 inh-1; GCN5L2 HAT, ThioGlo1 CoA fluorescence, 20 min; Potency, µM, usual class: inhibitors; actives 70% (n = 140); AID 588347
VDR inh confirm – inhibits human vitamin D receptor, primary hit validation; actives 89% (n = 840); VDR-coactivator inhibition assay, qHTS confirmation; shares compounds with VDR inhibitor; AID 602199; Potency, µM, actives largely listed as inhibitors; note: potency is the fitted concentration of half-maximal effect
VDR FP – VDR (human) coactivator binding inhibition, fluorescein polarization; AID 602200; VDR-coactivator binding, fluorescein fluorescence polarization; shares compounds with VDR inhibitor; Potency, µM (series often up to 57.1 µM), without a hit: at the highest dose activity change, negative = inhibition, usual class: inhibitors; actives 48% (n = 840); note: potency is the fitted concentration of half-maximal effect
VDR bla reporter – inhibits human VDR in beta-lactamase reporter cells; shares compounds with VDR inhibitor; VDR beta-lactamase reporter cells, FRET ratio; cells co-treated with VDR agonist LG190178; Potency, µM (titrated, usually from 46.1 µM), for inactives: at the highest dose activity change, negative = inhibition, hits mostly inhibitors; actives 23% (n = 840); AID 602202; note: potency is the fitted concentration of half-maximal effect; % is set by controls: 0 for no effect and ±100 for the full control effect
VDR viability – counter-screen for vitamin D receptor inhibitors: cytotoxicity; shares compounds with VDR inhibitor; cytotoxicity counter-screen, cell viability, qHTS; Potency, µM (titrated, usually from 48.3 µM), for the others: at the highest dose activity change, negative = cytotoxicity, usual class: cytotoxic; actives 18% (n = 840); AID 602204;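 note: potency is the fitted concentration of half-maximal effect; plate controls were DMSO for no effect and high-concentration cycloheximide for full effect; nearly all actives have a fitted effect of over 75% in size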
Numbers without * were called inactive; ? = inconclusive; · = not tested or not shown; [ ] = remark or other dose. Compounds with a hit are over-represented: about 3% of the library has one in this group of screens. Calls come from the whole dose curve; as a rule, active = well fitted curve in the direction sought with a large enough effect; inconclusive = small, poorly fitted or top-dose-only effect, or another doubt; inactive = no such curve, though single readings can be large; an effect the other way counts as inactive or inconclusive.

SMILES | 12-LOX inh | GCN5L2 inh-1 | VDR inhibitor | PLK1 PBD inh | others
CC[C@H]1CN2CC[C@H]1C[C@@H]2CNC(=O)Nc1cccc(C(F)(F)F)c1 | 22%[176 µM] | · | · | ·
COc1ccc(C(=O)C(C)(C)NO)cc1 | 5µM* | -8% | -11% | -13%
O=[N+]([O-])c1ccc(Sc2nc3ccccc3o2)c([N+](=O)[O-])c1 | -22% | -9% | 25µM* | 5.3µM* | VDR inh confirm=19*;VDR FP=14µM*;VDR bla reporter=?;VDR viability=?
CCOC(=O)COc1ccc(/C=C2\C(=O)NC(=S)N(c3ccc(OC)cc3)C2=O)cc1OC | 0% | -5% | 45µM* | 15µM* | VDR inh confirm=24*;VDR FP=14µM*;VDR bla reporter=22%;VDR viability=15%
COCc1nnc2n1CCC(NC(=O)c1nn(C)c3ccccc13)CC2 (centres undefined) | 45% | · | · | ·
Cn1c(O)c(C(=N)COc2ccccc2)c(=O)n(C)c1=O | 12% | -7% | 18% | -5%
Cn1nc(-c2ccc3ccccc3c2)cc1[C@H]1CN2CC[C@H]1C[C@@H]2CNS(=O)(=O)c1ccccc1 | 42% | · | · | ·
CC[C@@]1(O)C(=O)OCc2c1cc1n(c2=O)-c2cc3ccccc3nc2C1 | · | 28µM* | -2% | ·
O=c1oc2ccccc2c(O)c1[C@H]1c2ccc(O)cc2Oc2c1c(=O)oc1ccccc21 | ? | -16% | 79µM* | ? | VDR inh confirm=30*;VDR FP=?;VDR bla reporter=21µM*;VDR viability=-31%
O=c1cc[se]c2ccccc12 | -7% | · | · | ·
CC(Oc1cc2oc(=O)c3c(c2cc1Cl)CCCC3)C(=O)NCc1ccccn1 (centres undefined) | -6% | -7% | -6% | 24µM*
NNC(=O)CN1C(=O)CN=C(c2ccccc2)c2cc(Br)ccc21 | 175% | -7% | 9% | -15%
O=C(CCN1CCN(c2ccccc2)CC1)c1ccc(Br)cc1 | 0% | -4% | 89µM* | 8.4µM*
C=CCn1c(O)c(C(C)=Nc2ccc(C(=O)OCC)cc2)c(=O)[nH]c1=O | 5.6µM* | 2% | 2% | -4%
COc1cc(CCC(=O)N2CCC3(CC2)NCc2ccccc2-n2ccnc23)on1 | -1% | · | · | ·
COc1ccc(-c2cc(=NCC(=O)O)c3ccccc3o2)cc1 | · | ? | 9% | 1% | GCN5L2 inh-2=32*
COc1ccc(C(=O)/C=C2/C(=O)Nc3ccccc32)c(OC)c1 | ? | -15% | 35µM* | ? | VDR inh confirm=21*;VDR FP=?;VDR bla reporter=?;VDR viability=13µM*
Cc1ccc(N2C(=O)NC(=O)/C(=C\c3cnc(-c4ccccc4)nc3)C2=O)cc1 | ? | 40% | 22µM* | 8.4µM* | VDR inh confirm=27*;VDR FP=?;VDR bla reporter=11%;VDR viability=9%
COc1ccc(-c2cn(C[C@H]3C[C@@H]4CCN3C[C@@H]4C(=O)NC(C)C)nn2)cc1 | 20%[176 µM] | · | · | ·
CCc1cnc(N2CCC3(CC2)C(=O)Nc2cc(Oc4ccccc4)c(OC)cc23)nc1 | -12%[176 µM] | · | · | ·
O=C1NC(=S)NC(=O)C12C(c1ccccc1)NC(=S)NC2c1ccccc1 (centres undefined) | ? | -1% | ? | -15%
N#CC1=C(N)Oc2c(c(=O)oc3ccccc23)C1c1ccc([N+](=O)[O-])o1 (centres undefined) | -25% | -11% | ? | 21µM*
O=C1NC(=O)N(Cc2ccccc2)C(=O)/C1=C\N1CCCc2ccccc21 | ? | ? | 35µM* | -20%
CC(C)Oc1ccc(C2C(C#N)=C(N)Oc3c2c(=O)oc2ccccc32)cc1 (centres undefined) | 0% | 3% | -3% | -5%
Nc1cccc(-c2cn(C[C@H]3CC4CCN3C[C@@H]4C(=O)NCc3ccccc3)nn2)c1 (some centres undefined) | 43%[176 µM] | · | · | ·
SMILES | 12-LOX inh | GCN5L2 inh-1 | VDR inhibitor | PLK1 PBD inh | others
CCOc1ccc(/C=C2/C(=O)NC(=O)N(CCc3ccc(F)cc3)C2=O)cc1 | ? | -23% | 79µM* | 2.7µM* | VDR inh confirm=?;VDR FP=18µM*;VDR bla reporter=17%;VDR viability=?
c1ccc(CCNCC2CCCO2)cc1 (centres undefined) | -18% | · | · | ·
O=c1[nH]c(=O)n(-c2ccc(F)cc2)c(O)c1/C=C1\C=Nc2ccccc21 | -9% | 6% | 17% | 57%
N#CC1c2ccccc2-n2nncc2CN1Cc1cc(Cl)cc(Cl)c1 (centres undefined) | ? | · | 20µM* | ? | VDR inh confirm=3.4*;VDR FP=2.8µM*;VDR bla reporter=10µM*;VDR viability=4.1µM*
C=CCn1c(O)c(C(C)=Nc2cccc(C(=O)O)c2)c(=O)[nH]c1=O | 0% | 1% | 7% | -7%
O=C(c1ccco1)N1[C@H]2CC[C@@H]1c1cnc(-c3ccc(F)cc3)nc1C2 | 6% | · | · | ·
O=C(c1ccc(F)cc1)N1C[C@@H]2C[C@H](C1)c1c(/C=C/c3ccc(Cl)cc3)ccc(=O)n1C2 | 9% | · | · | ·
CC(C)NC(=O)NC[C@H]1C[C@@H]2CCN1C[C@@H]2CN1CCCCC1 | 23%[176 µM] | · | · | ·
NC1=C([N+](=O)[O-])C(c2ccc3c(c2)OCO3)c2c(c3ccccc3oc2=O)O1 (centres undefined) | 0% | -10% | -5% | -24%
CCC1(c2ccccc2)C(=O)N(C)C(=O)N(C)C1=O | 5% | · | -6% | -7%
CC1CCN(C[C@H]2CN3CC[C@H]2C[C@@H]3CNC(=O)Nc2cccc(C#N)c2)CC1 | 49%[176 µM] | · | · | ·
C=C[C@H]1CN2CC[C@H]1C[C@@H]2CNS(=O)(=O)c1ccc2ccccc2c1 | 15%[176 µM] | · | · | ·
Cc1nc(-c2ccccc2Br)cc([C@H]2CN3CC[C@H]2C[C@@H]3CNC(=O)c2ccccc2)n1 | 8% | · | · | ·
CCN(CC)P(=S)(c1c(C)nc2ccccn12)c1c(C)nc2ccccn12 | -27% | -17% | ? | 5.3µM*
FC(F)(F)c1ccc2c(c1)N(CCCN1CCN(CCCl)CC1)c1ccccc1S2 | ? | 4% | -2% | -6%
CC(C)NC(C)C(=O)c1ccc2ccccc2c1 (centres undefined) | -27% | -11% | -3% | 4%
O=C1NC(=S)NC(=O)C1c1ccccc1 | 32µM* | · | ? | 24µM*
CCCOc1cccc(CCN)c1 | -21% | · | · | ·
C=C(C)C(=O)OC[N+](C)(C)CCOC(=O)C(O)(c1ccccc1)C1CCCC1 (centres undefined) | 10% | · | · | ·
CN(C)[C@@H]1CN(C(=O)Cc2cccnc2)CCC1(O)c1ccccc1 (some centres undefined) | 12% | · | · | ·
